According to PubChem BioAssay (NCATS):
Records with an inconclusive call do not appear. Calls of active or inactive are those of the source. The call rests on the fitted dose curve; in most records, active means well fitted inhibition curve with a large enough effect; inconclusive means small, poorly fitted or top-dose-only effect; inactive means flat fitted curve, though single readings scatter.

Target: Calcium and integrin-binding protein 1 (Homo sapiens) (UniProt Q99828)
Experiment: Primary qHTS for Identification of Calcium Integrin Binding Protein 1 (CIB1) Competitor (AID 1508620); further: top concentration of the series differs between compounds
Conditions: CIB1-GST / FITC-alphaIIb peptide fluorescence polarization; series mostly up to 114 µM; activity change, negative = inhibition: at the top concentration
Method in brief: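 Fluorescence polarization competition: GST-tagged CIB1 (1 uM final) preincubated with compound 15 min at room temperature, then FITC-labelled alphaIIb peptide (100 nM final) added. After 15 min at room temperature, polarization read at Ex 480/Em 540.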
On the % scale 0 is the no-effect control and ±100 the full control effect.

Calcium and integrin-binding protein 1 (Homo sapiens), sequence (Q99828 whole entry, looked up): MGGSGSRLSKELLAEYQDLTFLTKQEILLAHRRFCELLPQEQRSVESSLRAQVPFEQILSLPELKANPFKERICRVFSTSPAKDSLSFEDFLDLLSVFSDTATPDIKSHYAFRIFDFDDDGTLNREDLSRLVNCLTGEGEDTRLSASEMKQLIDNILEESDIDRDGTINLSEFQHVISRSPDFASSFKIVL

| Compound | activity change, negative = inhibition |
| --- | --- |
| Cc1cc2c(s1)c1cnn(Cc3c(F)ccc(F)c3Cl)c(=O)c1n2C | 11.9% (inactive) |
| C[C@@H]1CN(S(=O)(=O)c2ccc3c(c2)OCCO3)CCN1S(=O)(=O)c1c(F)cccc1F | 0.975% (inactive) |
| COc1ccc(C2Nc3ccccc3C(=O)N2Cc2ccco2)cc1CSc1c(C)cccc1C (configuration not stated) | -4.02% (inactive) |
| Cc1cc(N[S+](=O)([O-])c2cc3c(cc2Cl)NC(=O)CO3)ccc1Cl | -6.02% (inactive) |
| Cc1ccc(NS(=O)(=O)c2cc3c(cc2/C=C/c2ccccc2)NC(=O)CO3)cc1C | 1.45% (inactive) |
| O=C(Nc1ccc(Cl)c(Cl)c1)Nc1nnc(-c2cccnc2)s1 | 2.97% (inactive) |
| CCOc1ccc(CCNC(=O)c2cc3sccc3n2C)cc1OCC | -3.39% (inactive) |
| Cc1ccc(NS(=O)(=O)c2ccc3c(c2)CCC(C)(C)O3)cc1C | -0.038% (inactive) |
| Cc1ccc(-c2ccc(=O)n(CC(=O)NCCCc3ccccc3)n2)cc1 | -6.78% (inactive) |
| S=C(Nc1cc(Cl)ccn1)N1CCN(c2cccc(Cl)c2Cl)CC1 | 2.26% (inactive) |
| O=S(=O)(c1ccc2c(c1)OCCCO2)N1CCN(S(=O)(=O)c2c(F)cccc2F)CC1 | 4.46% (inactive) |
| COc1ccc(-c2csc(N3CCC(C(N)=O)CC3)n2)cc1OC | -2.43% (inactive) |
| CCCCN1C(=O)c2ccccc2C1=O | 3.16% (inactive) |
| COc1ccc(C2=Nn3c(nnc3-c3cc(OC)cc(OC)c3)SC2)cc1 | 5.21% (inactive) |
| Oc1cc(Nc2ccc(N3CCCCC3)cc2)cc2cccnc12 | -11.9% (inactive) |
| COc1cc(OC)c(C(CC(=O)N2CC(C)CC(C)C2)c2ccc3c(c2)OCO3)c(OCC(N)=O)c1 (configuration not stated) | -2.25% [at 228 µM] (inactive) |
| COC(=O)c1ccccc1NC(=O)c1ccc(C#N)cc1 | -2.51% (inactive) |
